Entries with a potency or affinity are not part of this list. Inconclusive results are not listed. The source made the active and inactive calls.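 How the source made its calls, unless noted: active means fitted dose curve reaches 40% lysis signal rise at or below the highest valid concentration tested for that sample; inconclusive means flat fit between 30% and 70%, or poor curve fit; inactive means signal falls, stays flat within 30%, or no crossing.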
How the values were obtained:
[1] = Cryptococcus neoformans growth inhibition, dose response, Alamar Blue, cherry-picks (AID 686998;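 active means falling signal with fitted half-maximal potency no higher than twice the top valid tested dose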)
[2] = inducers of Cryptococcus neoformans cell lysis, dose response, AK release luminescence, cherry-picks (AID 687000);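 further: luminescent detection of adenylate kinase leaking from lysed yeast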
[3] = HepG2 cell cytotoxicity, dose response, cytotoxicity control, cherry-picks, set 2 (AID 687002;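 active means a dose-response fit showing signal loss, with half-maximal concentration no higher than twice the top tested dose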)
[4] = HeLa cell cytotoxicity, dose response, cytotoxicity control, ATP luminescence, cherry-pick samples (AID 687004;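 active means a fitted half-maximal concentration no higher than twice the top valid tested dose, with signal falling as cells die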)

Measured: outcome

Cc1noc(C)c1S(=O)(=O)Nc1ccc2c(c1)C(=O)N([C@H](C)CO)C[C@@H](C)[C@H](CN(C)Cc1ccccc1)OCCCC[C@H](C)O2
inactive: [1] | [2] | [3] | [4]

O=C(NCc1ccc(F)cc1)C1C2C=CC3(CN(Cc4cccnc4)C(=O)C13)O2 (configuration not stated)
inactive: [1] | [2] | [3] | [4]

CCCNC(=O)C[C@@H]1CC[C@H]2[C@@H](COC[C@H](O)CN2Cc2ccccc2F)O1
inactive: [1] | [2] | [3] | [4]

COc1ccccc1CNC(=O)C[C@@H]1C[C@@H]2c3cc(NC(=O)Nc4ccccc4F)ccc3O[C@@H]2[C@H](CO)O1
inactive: [1] | [2] | [3] | [4]

CCCNC(=O)Nc1ccc2c(c1)C(=O)N(C)C[C@H](OC)[C@@H](C)CN(Cc1cccnc1)[C@H](C)CO2
inactive: [1] | [2] | [3] | [4]

C[C@H]1CN([C@@H](C)CO)C(=O)Cc2cc(NC(=O)Nc3ccccc3)ccc2O[C@@H]1CN(C)C(=O)Nc1ccc2c(c1)OCO2
inactive: [1] | [2] | [3] | [4]

Cc1cccc(C)c1NC(=O)CNC(=O)C1CCCC1
inactive: [1] | [2] | [3] | [4]

Cc1ccc(NC(=O)C2(C)CCN2C(=O)CCC2CCCC2)cc1C (configuration not stated)
inactive: [1] | [2] | [3] | [4]

O=C(Nc1ccccc1)N1CCCCN2[C@H](C1)[C@H](c1ccc(C#CC3CC3)cc1)[C@@H]2CO
inactive: [1] | [2] | [3] | [4]

O=C(c1cccc(F)c1)N1CCCCN2[C@@H](CO)[C@H](c3ccc(-c4ccncc4)cc3)[C@@H]2C1
inactive: [1] | [2] | [3] | [4]

C[C@H]1CN([C@@H](C)CO)C(=O)c2cc(NC(=O)Nc3ccc4c(c3)OCO4)ccc2O[C@@H]1CN(C)CC1CCCCC1
inactive: [1] | [2] | [3] | [4]

CN1CCc2c(sc(N)c2C(=O)c2ccc(Cl)cc2)C1
inactive: [1] | [2] | [3] | [4]

COc1ccc(CN(C)C[C@@H]2Oc3c(NC(=O)Nc4cccc5ccccc45)cccc3C(=O)N([C@@H](C)CO)C[C@@H]2C)cc1
inactive: [1] | [2] | [3] | [4]

O=C(Nc1ccc(F)cc1)N1C[C@H]2[C@@H](c3ccccc31)[C@@H](CO)N2Cc1cocn1
inactive: [1] | [2] | [3] | [4]

COc1ccccc1CNC(=O)C[C@@H]1CC[C@@H]2[C@H](COc3ccc(NC(C)=O)cc3C(=O)N2C)O1
inactive: [1] | [2] | [3] | [4]

C[C@@H]1CCCCO[C@@H](CN(C)S(=O)(=O)c2ccccc2)[C@H](C)CN([C@@H](C)CO)C(=O)c2cc(NC(=O)Nc3ccc(F)cc3)ccc2O1
inactive: [1] | [2] | [3] | [4]

CO[C@H]1CC[C@@H]2CCOc3c(C#N)cccc3C(=O)N(C)C[C@H](OC)[C@@H](C)C(=O)N(C)C[C@@H]1O2
inactive: [1] | [2] | [3] | [4]

CO[C@@H]1CN(C)C(=O)c2cc(NS(=O)(=O)C3CCCCC3)ccc2OC[C@H](C)NC[C@@H]1C
inactive: [1] | [2] | [3] | [4]

C[C@H](CO)N1C[C@H](C)[C@@H](CN(C)Cc2ccncc2)OCCCC[C@H](C)Oc2ccc(NC(=O)NC3CCCCC3)cc2C1=O
inactive: [1] | [2] | [3] | [4]

C[C@H](CO)N1C[C@H](C)[C@H](CN(C)C(=O)Nc2cccc(F)c2)Oc2ncc(C#CCN(C)C)cc2C1=O
inactive: [1] | [2] | [3] | [4]

CN(C)C(=O)c1ccc(-c2ccc([C@H]3[C@H]4CN(CCC(F)(F)F)CCCCN4[C@H]3CO)cc2)cc1
inactive: [1] | [2] | [3] | [4]

COCC(=O)N(C)C[C@@H]1Oc2ncc(C#CCC3CCCC3)cc2C(=O)N([C@@H](C)CO)C[C@H]1C
inactive: [1] | [2] | [3] | [4]

N#Cc1ccc(C23CC4(C2)[C@H](CN(Cc2ccc(-c5ccccc5)cc2)[C@@H]4c2ccccc2)C3c2ccc(C(F)(F)F)cc2)cc1 (some centres not stated)
inactive: [1] | [2] | [3] | [4]

C[C@@H]1CN([C@@H](C)CO)C(=O)Cc2cc(NC(=O)Nc3cccc4ccccc34)ccc2O[C@@H]1CN(C)Cc1ccc(C(=O)O)cc1
inactive: [1] | [2] | [3] | [4]

Cc1cccc(C)c1NC(=O)C(CCc1ccccc1)N1CCN(C)CC1 (configuration not stated)
inactive: [1] | [2] | [3] | [4]

CNC[C@@H]1Oc2c(NS(=O)(=O)c3cccs3)cccc2C(=O)N([C@@H](C)CO)C[C@H]1C
inactive: [1] | [2] | [3] | [4]

O=C(C[C@@H]1CC[C@@H]2[C@H](COC[C@H](O)CN2Cc2cccc(C(F)(F)F)c2)O1)NCc1ccccc1
inactive: [1] | [2] | [3] | [4]

Cc1noc(C)c1NC(=O)Nc1cccc2c1O[C@H](CN(C)S(=O)(=O)c1cn(C)cn1)[C@H](C)CN([C@H](C)CO)C2=O
inactive: [1] | [2] | [3] | [4]

COCCNC(=O)C[C@@H]1CC[C@@H]2[C@H](COC[C@@H](O)CN2S(=O)(=O)c2ccccc2C)O1
inactive: [1] | [2] | [3] | [4]

Cc1ccc(N(C(=O)C2CCC(=O)N2)C2(C(=O)NC3CCCCC3)CCCCC2)cc1 (configuration not stated)
inactive: [1] | [2] | [3] | [4]

O=C(C[C@@H]1CC[C@H]2[C@@H](COC[C@@H](O)CN2C(=O)Nc2ccc(Cl)cc2)O1)NCCc1ccncc1
inactive: [1] | [2] | [3] | [4]

COc1cccc(S(=O)(=O)N2C[C@@H](O)COC[C@@H]3O[C@H](CC(=O)N4CCN(C)CC4)CC[C@H]32)c1
inactive: [1] | [2] | [3] | [4]

CC(C)NC(=O)Nc1ccc2c(c1)CC(=O)N([C@@H](C)CO)C[C@H](C)[C@H](CN(C)Cc1ccc3c(c1)OCO3)O2
inactive: [1] | [2] | [3] | [4]

CC(C)NC(=O)Nc1cccc2c1O[C@H](CN(C)C)[C@H](C)CN([C@H](C)CO)C2=O
inactive: [1] | [2] | [3] | [4]

Cc1ccc(NC(=O)C2(C)CCN2C(=O)CC2CCCC2)cc1 (configuration not stated)
inactive: [1] | [2] | [3] | [4]

C[C@H]1CN([C@@H](C)CO)C(=O)c2cc(NC(=O)CCN3CCOCC3)ccc2O[C@@H]1CN(C)Cc1ccc(C(=O)O)cc1
inactive: [1] | [2] | [3] | [4]

CO[C@H]1CN(C)C(=O)c2cc(NC(=O)c3ccc4c(c3)OCO4)ccc2OC[C@@H](C)N(CC2CC2)C[C@H]1C
inactive: [1] | [2] | [3] | [4]

C[C@@H]1CN([C@H](C)CO)C(=O)Cc2cc(NC(=O)Nc3cccc4ccccc34)ccc2O[C@@H]1CN(C)Cc1ccc(C(=O)O)cc1
inactive: [1] | [2] | [3] | [4]

O=C(C[C@@H]1CC[C@@H]2[C@H](COC[C@H](O)CN2S(=O)(=O)c2ccc(Oc3ccccc3)cc2)O1)NC1CCC1
inactive: [1] | [2] | [3] | [4]

COCCNC(=O)C[C@@H]1C[C@H]2c3cc(NC(=O)C4CCC4)ccc3O[C@H]2[C@@H](CO)O1
inactive: [1] | [2] | [3] | [4]

COc1ccc(-n2ncc3c(SCC(=O)NNC(C)=O)ncnc32)cc1
inactive: [1] | [2] | [3] | [4]

Cc1noc(C)c1S(=O)(=O)Nc1ccc2c(c1)CC(=O)N([C@@H](C)CO)C[C@@H](C)[C@@H](CN(C)S(=O)(=O)c1cccs1)O2
inactive: [1] | [2] | [3] | [4]

C[C@H]1CCCCO[C@@H](CN(C)C(=O)c2ccccc2)[C@@H](C)CN([C@@H](C)CO)C(=O)c2cc(NC(=O)c3ccncc3)ccc2O1
inactive: [1] | [2] | [3] | [4]

CO[C@@H]1CN(C)C(=O)c2ccc(NC(=O)Nc3ccccc3)cc2OC[C@H](C)N(C(C)=O)C[C@H]1C
inactive: [1] | [2] | [3] | [4]

CC(C)(C)SCCNC(=O)CN(c1ccc(F)cc1)S(=O)(=O)c1ccccc1
inactive: [1] | [2] | [3] | [4]

Cc1cccc(C)c1NC(=O)C(C)N1CCCC1 (configuration not stated)
inactive: [1] | [2] | [3] | [4]

CCCNC(=O)Nc1ccc2c(c1)C(=O)N(C)C[C@@H](OC)[C@@H](C)CN(C(=O)CC)[C@H](C)CO2
inactive: [1] | [2] | [3] | [4]

C[C@@H]1CN([C@H](C)CO)C(=O)c2cc(C#CC(C)(C)O)cnc2O[C@@H]1CN(C)Cc1cncnc1
inactive: [1] | [2] | [3] | [4]

C[C@@H]1CN([C@@H](C)CO)C(=O)CCCn2cc(nn2)CO[C@@H]1CN(C)Cc1ccc2c(c1)OCO2
inactive: [1] | [2] | [3] | [4]

CNC(=O)CSc1ncnc2c1cnn2-c1ccccc1
inactive: [1] | [2] | [3] | [4]

O=C(C[C@H]1CC[C@@H](NC(=O)c2ccc3c(c2)OCO3)[C@@H](CO)O1)NCc1ccc(F)cc1
inactive: [1] | [2] | [3] | [4]

C[C@@H]1CN([C@@H](C)CO)C(=O)c2cc(NC(=O)Nc3ccc4c(c3)OCO4)ccc2O[C@H]1CN(C)Cc1ccc(Oc2ccccc2)cc1
inactive: [1] | [2] | [3] | [4]

COCC(=O)NC[C@H]1N[C@H](CO)[C@@H]1c1ccc(C2=CCCC2)cc1
inactive: [1] | [2] | [3] | [4]

Source: PubChem BioAssay
